High-throughput results (PubChem BioAssay)
A selection: hits, their analogues and other compounds. The true share with any hit is near 9.4%.
Rab9 prom act = Rab9 promoter activation; Huh7 Rab9 promoter-luciferase reporter, luminescence, 24 h; Potency, µM (series often up to 9.22 µM), for inactives: at the top dose activation, negative = inhibition, usual class: activators; 2.8% of 320,000 active; AID 485297; note: % of control where 0% means no effect; nearly all actives have a fitted effect of over 60% in size
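Huh7 reporter line, Rab9 promoter upstream of luciferase. Compound exposure 24 h at 37 °C in reduced-serum medium with 10% FBS. Read-out: luminescence.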
SMN2 splice enh = increases expression of the SMN2 splice variant. HEK293 SMN2-luciferase splicing reporter, luminescence, 30-36 h. Potency, µM (series often up to 46.1 µM), for inactives: at the highest dose activity change, positive = activation, usual class: activators. 2.8% of 210,000 active. AID 1458; note: % of control where 0% means no effect; nearly all actives have a fitted effect of over 55% in size
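HEK293 cells carry an SMN2 […]–luciferase reporter in which exon 7 inclusion puts luciferase in frame. Cells were plated 10-12 h before compound addition, then incubated 30-36 h at 37C. ONE-Glo luminescence was read; sodium butyrate at 4.5 mM final served as control.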
ELG1 genotoxic = genotoxicity induction in ELG1-luciferase HEK293T cells. 1.3% of 330,000 active. Potency, µM (highest dose often 46 µM), for inactives: at the highest dose activity change, positive = activation, hits mostly activators. AID 504466. HEK293T ELG1-luciferase reporter, luminescence, 16 h; note: % of control where 0% means no effect; nearly all actives have a fitted effect of over 60% in size
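Genotoxicity was scored as increased ELG1-luciferase reporter signal, measured by ONE-Glo luminescence (30 min, room temperature). Compound or vehicle exposure of the HEK293T reporter cells lasted 16 hr at 37°C.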
ELG1 repair inh = inhibitors of ELG1-dependent DNA repair in HEK293T cells; Potency, µM (doses to about 46.1 µM), without a hit: at the top dose activity change, negative = inhibition, actives largely listed as inhibitors; 2.3% of 330,000 active; HEK293T ELG1-luciferase reporter, luminescence, 16 h; DNA damage induced by 5-fluorouridine; note: % is set by controls: 0 for no effect and ±100 for the full control effect; nearly all actives have a fitted effect of over 55% in size
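In this reporter screen, reduction of luminescence relative to DMSO vehicle indicated activity. Compounds and 5-fluorouridine were added together to 2,000 cells per well, incubated for 16 hr at 37 °C, then developed with ONE-Glo.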
NPC1 prom act = activators of NPC1 promoter. Huh7 NPC1 promoter luciferase reporter, 24 h. 2.4% of 320,000 active. Potency, µM (highest dose often 9.22 µM), without a hit: at the highest dose activation, hits mostly activators; note: % of control where 0% means no effect; nearly all actives have a fitted effect of over 60% in size
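Luciferase expression driven by the NPC1 promoter was measured in stably transfected Huh7 cells after a 24 h compound incubation, using a luciferase reagent and a luminescence read.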
FLuc counter = inhibits or activates purified firefly luciferase, miR-21 counter-screen. Potency, µM (titrated, usually from 57.5 µM), without a hit: top-dose activity change, negative = inhibition, most hits filed as inhibitors. purified FLuc, Km substrates, luminescence inhibition. P08659. 6.9% of 360,000 active;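 note: plate controls were vehicle for no effect and reference inhibitor for full effect; nearly all actives have a fitted effect of over 55% in size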
Target sequence (P08659 whole entry, looked up): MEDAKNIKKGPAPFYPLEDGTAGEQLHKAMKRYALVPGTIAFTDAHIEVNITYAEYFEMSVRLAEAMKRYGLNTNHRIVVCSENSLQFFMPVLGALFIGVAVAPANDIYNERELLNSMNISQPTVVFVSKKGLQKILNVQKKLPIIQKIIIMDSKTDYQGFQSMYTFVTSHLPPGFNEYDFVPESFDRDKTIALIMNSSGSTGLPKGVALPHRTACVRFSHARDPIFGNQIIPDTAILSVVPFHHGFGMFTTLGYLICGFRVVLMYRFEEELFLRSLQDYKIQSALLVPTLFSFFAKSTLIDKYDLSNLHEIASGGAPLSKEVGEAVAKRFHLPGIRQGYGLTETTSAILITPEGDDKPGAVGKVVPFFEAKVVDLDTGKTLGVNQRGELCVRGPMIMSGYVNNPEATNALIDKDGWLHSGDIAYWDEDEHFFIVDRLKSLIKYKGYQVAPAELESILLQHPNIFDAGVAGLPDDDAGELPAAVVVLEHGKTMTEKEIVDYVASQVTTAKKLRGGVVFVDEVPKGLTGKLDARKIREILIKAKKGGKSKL
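Purified P. pyralis luciferase (10nM final) with 10uM D-luciferin and 10uM ATP (Km levels) in 50mM Tris acetate pH 7.5, 10mM Mg acetate, 0.01% Tween-20, 0.05% BSA; qHTS 6-point titration, ~60 µM downward; luminescence read.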
Numbers without * were called inactive; u = inconclusive; x = no result given; [ ] = another dose, or the depositor's remark. Calls come from the whole dose curve; as a rule, active = well fitted curve in the direction sought with a large enough effect; inconclusive = small, poorly fitted or top-dose-only effect, or another doubt; inactive = no such curve, though single readings can be large; an effect the other way counts as inactive or inconclusive. Potency is the fitted concentration of half-maximal effect.

SMILES	Rab9 prom act	SMN2 splice enh	ELG1 genotoxic	ELG1 repair inh	NPC1 prom act	FLuc counter
Cc1ccc2c(Cl)c(C(=O)NCC3CCCO3)sc2c1 (stereo not given)	2.2µM*	11µM*	u	u	2µM*	5.4µM*
Cc1ccc(CN2CCCn3nc(C(=O)NCc4ccc(OC(C)C)cc4)cc3C2=O)cc1	x	x	x	x	x	-15%
COC(=O)c1ccccc1NC(=O)CCC(=O)N1CCOc2ccccc21	x	x	x	x	x	-2%
O=C(CSc1nnc2[nH]c(=O)cc(-c3ccccc3)n12)Nc1ccc(OC(F)(F)F)cc1	x	x	x	x	x	2.4µM*
CCn1c(CNC(=O)c2ccc(OC)cc2)nnc1SCC(=O)Nc1cc(C)ccc1C	x	-2%	x	x	x	-9%
Cc1ccc(N=C2NC(=O)CC(C(=O)Nc3cc(C(F)(F)F)ccc3Cl)S2)cc1 (stereo not given)	x	-8%	x	x	x	0%
COc1cccc(C(=O)NC(=S)Nc2ccc(N3CCCC3)cc2)c1	0%	-17%	-3%	-21%	0%	u
c1ccc(C(c2nnnn2Cc2ccco2)N2CCN(c3nc4ccccc4s3)CC2)cc1 (stereo not given)	-1%	-33%	-6%	21µM*	-7%	-1%
Cc1ccc(-c2cc3c(N=O)c4ccccc4c-3n[nH]2)cc1	u	-90%	u	u	2%	0.095µM*
N#CC1=C(Nc2ccc(Br)cc2)CCC1	7%	x	u	28%	0%	-22%
O=C(CN1CCN(Cc2ccc(F)cc2)C1=O)NCc1ccccc1	x	4%	x	x	x	0%
CCN(CC)Cc1c(O)ccc2occ(C(=O)c3ccc(OC)cc3)c12	-1%	-11%	-6%	u	-4%	-1%
O=C(CCc1ccccc1)Nc1ccc2ccccc2n1	1.1µM*	13µM*	u	u	3.2µM*	6.7µM*
C[N+](C)(C)CCC(=O)c1cccc2ccccc12	x	-16%	x	x	x	x
NC(=S)c1ccc[n+]([C@@H]2O[C@@H](COP(=O)([O-])OP(=O)(O)OC[C@H]3O[C@@H](n4cnc5c(N)ncnc54)[C@H](OP(=O)(O)O)[C@@H]3O)C(O)C2O)c1 (stereo not given in full)	-6%[46.1 µM]	x	x	x	3%[46.1 µM]	x
Nc1nc(N2CCN(c3ccccn3)CC2)nc2ccccc12	3.5µM*	x	u	u	u	11µM*
CCc1nnc(NC(=O)C=C(C)C)s1	u	10µM*	u	u	u	u
CCOC(=O)c1[nH]c(C)c(C(=O)Nc2ccccc2C)c1C	-32%	28%	u	u	-27%	-6%
COC(=O)c1ccc2nc(-c3ccc(S(C)(=O)=O)cc3)cn2c1	u	4%	9%	u	u	24µM*
COc1ccc(N(CC(=O)NCCSc2ccccn2)S(=O)(=O)c2ccccc2)c(OC)c1	-3%	x	-23%	-5%	-7%	0%
CCCN(Cc1cccs1)C(=O)Nc1cc(Cl)ccc1C	x	x	x	x	x	-1%
Cc1cc(C(F)(F)F)c(C#N)c(SCC(=O)Nc2nc3ccccc3s2)n1	0.4µM*	-88%	0.23µM*	u	1.3µM*	1.2µM*
O=[N+]([O-])c1ccccc1CSc1nc2ccccc2o1	u	20µM*	u	u	u	19µM*
CNC(=S)N/N=C/c1cccc(OCc2ccccc2F)c1	18%	1%	u	u	13%	4.8µM*
CCN(CC(=O)Nc1ccc(C(=O)Nc2ccc(OC)cc2)cc1)Cc1nc2ccccc2c(=O)[nH]1	-1%	x	-5%	6.5µM*	2%	u
SMILES	Rab9 prom act	SMN2 splice enh	ELG1 genotoxic	ELG1 repair inh	NPC1 prom act	FLuc counter
COc1ccc(-n2c(-c3ccc(Cl)cc3)cc3c2CC(C)(C)CC3=O)c(OC)c1	x	-10%	x	x	x	2%
O=C(O)c1cccc(-n2cccc2/C=C2/NC(=O)N(c3ccc(Cl)cc3)C2=O)c1	-2%	18%	2%	16%	3%	27µM*
CCCCNC(=S)NNC(=O)c1cc(-c2ccncc2)nc2ccccc12	6%	x	0%	0%	-1%	9.5µM*
Cc1cc(C)c2c(=O)c3c(oc2c1)C(=O)N(Cc1ccc(F)cc1)C3c1cccc(O)c1 (stereo not given)	x	-8%	x	x	x	-8%
C=C/C1=C/Cc2ccccc2[C@H](C[N+](=O)[O-])C(C(C)=O)(C(=O)OC)C1 (stereo not given in full)	x	-11%	x	x	x	x
COc1cccc(NC(=O)Cn2cnc3c(nc4n3CCCCC4)c2=O)c1	x	x	x	x	x	-1%
O=C(Nc1ccc(Br)cn1)c1ccc(Br)s1	0.79µM*	x	u	u	u	4.3µM*
COc1ccc(-c2noc(-c3ccc(N4CCN(c5ccccc5OC)CC4)c([N+](=O)[O-])c3)n2)cc1	x	x	x	x	x	-15%
CCCCOc1ccc(-c2nnc(-c3cc[n+](C)cc3)o2)cc1	-3%	x	-2%	-15%	2%	-1%
Cc1ccc(C(=O)NCCOc2cccc(C)c2)cc1	27%	26%	u	u	29%	24µM*
CCC(=O)c1ccc(OCC(=O)Nc2ccc3c(c2)OCCO3)cc1	x	x	14%	u	x	x
Cc1ccc(NC(=O)NCCOCCn2c(=O)oc3ccccc32)c(C)c1	x	-1%	x	x	x	-6%
CC(=O)c1nn(-c2ccc(OC(F)(F)F)cc2)nc1Nc1ccc(Cl)cc1	x	5%	x	x	x	-8%
COc1cc(C2Nc3ccccc3C(=O)N2c2ccc3c(c2)OCCO3)ccc1OCC(C)C (stereo not given)	0.56µM*	3.2µM*	1.8µM*	u	1µM*	15µM*
CCN(CC(=O)Nc1ccc2c(c1)OCCO2)C(=O)/C=C/c1ccc(F)cc1	27%	23%	u	u	0%	17µM*
Cc1ccc2nc(NC(=O)c3ccccn3)sc2c1	u	x	0.16µM*	u	u	0.17µM*
Oc1ccc2ccccc2c1C=NCc1ccccc1	11%	x	-7%	u	-3%	11µM*
CCC1CSC(Nc2ccc(C(=O)/C=C/c3ccc(Oc4ccccc4)cc3)cc2)=N1 (stereo not given)	-6%	-66%	9%	-10%	0%	13µM*
O=C(COc1ccccc1Cl)Nc1cccc(S(=O)(=O)NC2=NCCCCC2)c1	-2%	x	-4%	1%	-2%	19µM*
COc1ccccc1N(CC(=O)Nc1cc(C)cc(C)c1)S(C)(=O)=O	x	-8%	x	x	x	-6%
CC(=O)NCc1ccc2[nH]c(C)cc2c1	-3%	2%	7%	2%	-1%	-2%
O=C(NCC1CCCO1)c1sc(=S)n2c1[nH]c(=O)c1ccc(C(=O)N3CCCCC3)cc12 (stereo not given)	1%	9%	-2%	-17%	-5%	21µM*
COc1cccc(-c2cc(C(=O)NCc3ccco3)c3ccccc3n2)c1	1%	x	-11%	u	9%	21µM*
CCOC(=O)c1cnc(SCc2ccccc2)nc1N	0.89µM*	5.6µM*	7.3µM*	u	1.6µM*	2.1µM*
CCCCNC(=O)C1CC(c2cccc(F)c2)=NO1 (stereo not given)	u	x	u	u	u	15µM*
CC1=NN(C(N)=S)C(=O)C1N=Nc1ccc(Br)cc1 (stereo not given)	3.5µM*	x	9.2µM*	u	2.2µM*	6µM*
COc1ccc(CCNC(=O)CS(=O)(=O)c2cn(CC(=O)N3CCOCC3)c3ccccc23)cc1OC	-10%	-28%	0%	-4%	-1%	-1%
